Screens: PubChem, several laboratories
The list is not random: actives were taken first. Their share in the collection is about 2.4%.
Platelet DG rel: modulates dense granule release in human platelets | human platelet-rich plasma, SFLLRN dense granule ATP release, luminescence | inhibition, %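 (compounds screened at 7.5 µM in platelet-rich plasma)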 | 300,000 tested, 0.22% active;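 active = mean replicate score, as percent of positive control, at or above 50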
SENP6 block: blocks the human protease SENP6; Q9GZR1; Recombinant SENP6 catalytic domain, aminoluciferin luminescence; inhibition, % at 10 µM; 330,000 tested, 1.8% active;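 active = inhibition above about 50% at the single tested dose, limit read from the data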;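 note: plate controls were DMSO wells with enzyme for no effect and DMSO wells lacking enzyme for full effect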
SENP8 block-1: blocks the human protease SENP8; inhibition, % at 10 µM; purified SENP8, Z-RLRGG-aminoluciferin cleavage, luminescence; Q96LD8; AID 2540; 330,000 tested, 1.2% active; in the data active = inhibition above about 50%
Target sequence (Q96LD8 whole entry, looked up): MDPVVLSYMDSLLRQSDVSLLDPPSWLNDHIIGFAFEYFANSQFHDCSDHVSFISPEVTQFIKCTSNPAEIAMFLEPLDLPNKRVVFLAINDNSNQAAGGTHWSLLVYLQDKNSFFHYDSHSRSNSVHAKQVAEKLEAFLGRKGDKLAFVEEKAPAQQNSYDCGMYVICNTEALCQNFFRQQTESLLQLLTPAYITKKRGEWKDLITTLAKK
SENP7 inh: inhibitors of human SENP7 protease. recombinant SENP7, Z-RLRGG-aminoluciferin luminescence, 40 min. inhibition, % at 5 µM. 330,000 tested, 1.5% active;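 active = inhibition above about 50% at the single test dose, limit read from the data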;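 note: plate controls were DMSO with enzyme for no effect and no enzyme buffer wells for full effect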
SENP8 block-2: blocks human SENP8 cleavage of Nedd8 substrate; inhibition, % at 20 µM; 360,000 tested, 0.64% active; recombinant SENP8, Nedd8 substrate fluorescence; AID 602440; Q96LD8; in the data active = inhibition mostly above about 40%, no sharp cut-off; inactive = mostly below about 27%
SENP8 confirm: confirmation of human SENP8 protease inhibitors | shares compounds with SENP7 inh | Recombinant SENP8, Z-RLRGG-aminoluciferin luminescence, 60 min | inhibition, % at 12.5 µM | 6,200 tested, 40% active | AID 488912;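 active = mean inhibition across replicates above about 50%, limit read from the data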
SENP6 confirm: confirmation of human SENP6 protease inhibitors | inhibition, % at 12.5 µM | shares compounds with SENP7 inh | recombinant SENP6, Z-RLRGG-aminoluciferin luminescence | AID 488915 | 6,200 tested, 58% active
SENP7 conf: human SENP7 inhibition, confirmed | recombinant SENP7, Z-RLRGG-aminoluciferin luminescence, 40 min | shares compounds with SENP7 inh | 6,200 tested, 69% active | inhibition, % at 12.5 µM
Casp3 SENP sel: selectivity test for SENP inhibitors: human caspase-3 inhibition. shares compounds with SENP7 inh. purified caspase-3, Z-DEVD-aminoluciferin luminescence, 60 min. inhibition, % at 12.5 µM. 6,200 tested, 60% active;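 active = mean inhibition above about 50%, limit read from the data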;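 note: plate controls were enzyme with DMSO for no effect and wells without caspase-3 for full effect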
Target sequence (P42574 28-227 limits assumed): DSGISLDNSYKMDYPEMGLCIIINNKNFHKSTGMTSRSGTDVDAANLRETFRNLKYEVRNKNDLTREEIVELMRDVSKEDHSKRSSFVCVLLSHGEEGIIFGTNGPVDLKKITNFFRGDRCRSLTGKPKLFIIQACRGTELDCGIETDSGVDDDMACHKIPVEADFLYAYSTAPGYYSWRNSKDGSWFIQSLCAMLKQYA
Luc interf: luminescence interference (SENP counter-screen). shares compounds with SENP7 inh. Pre-incubated SENP8/Z-RLRGG-aminoluciferin, luciferase luminescence interference. inhibition, % at 12.5 µM. 6,200 tested, 39% active. AID 488919;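 active = mean inhibition above about 50% when retested at one dose, limit read from the data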;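 note: plate controls were DMSO wells with completed reaction for no effect and substrate without enzyme for full effect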
* marks the source's active call; other numbers are inactive results; i = inactive; · = no result shown.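 Rule for the calls, unless noted: active = mean inhibition above about 50% in the one-dose retest (limit read from the data); inactive = the rest.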

SMILES	Platelet DG rel	SENP6 block	SENP8 block-1	SENP7 inh	SENP8 block-2	SENP8 confirm	SENP6 confirm	SENP7 conf	Casp3 SENP sel	Luc interf
O=C(Nc1ccc(Cl)cc1)Nc1ccccc1CC[N+](=O)[O-]	-4.3	-2.0	-8.6	-7.1	9.2	·	·	·	·	·
CN(CC1CCOCC1)C(=O)CC1C(=O)NCCN1Cc1ccc(F)c(F)c1 (centres undefined)	-5.1	-3.9	-5.6	10.7	-55.5	·	·	·	·	·
O=C(O)c1cccnc1Nc1ccc(Cl)cc1	14.9	66.1*	55.6*	20.5	18.2	72.5*	70.2*	84.8*	72.5*	73.8*
COc1ccc(C/C(N)=N/O)cc1	9.9	-21.7	-5.9	-1.1	8.4	·	·	·	·	·
Cc1ccc(NC2=Nc3ccccc3CC2)cc1	-22.3	51.7*	43.4	37.0	12.1	64.1*	61.0*	88.5*	84.2*	42.2
COc1cc(-c2nnc(NC(=O)CCS(=O)(=O)c3ccccc3)o2)cc(OC)c1OC	10.2	-7.6	1.2	3.4	7.4	·	·	·	·	·
COc1ccc(CNCc2c(O)c(Cl)cc3c(C)c(C)c(=O)oc23)c(OC)c1	-4.5	-17.2	-1.1	-3.9	-274.0	·	·	·	·	·
N/C(=N\OC(=O)c1ccccc1Cl)c1ccc(Cl)cc1	3.8	85.2*	69.5*	83.9*	19.7	71.3*	70.1*	93.2*	62.3*	79.1*
NC(=O)c1ccccc1N/C=C/C(=O)c1ccc(Cl)cc1	40.9	83.7*	64.4*	93.3*	i	47.6	77.9*	75.7*	89.5*	28.8
Nc1c(C(=O)Nc2cccc(C(=O)O)c2)sc2nc3c(cc12)CCCC3	0.8	71.3*	46.7	25.0	-293.9	73.8*	68.0*	88.4*	17.8	43.1
N/C(=N\OC(=O)c1ccc(Cl)cc1)c1cccnc1	2.0	72.0*	35.7	67.3*	24.5	62.3*	59.0*	85.5*	82.7*	65.9*
O=C(O)c1ccc(COc2ccc3c4c(c(=O)oc3c2)CCC4)o1	-1.9	81.9*	91.0*	93.0*	-192.7	94.5*	94.9*	99.6*	65.0*	93.8*
Cc1ccc(C(=O)/C=C/Nc2ccccn2)cc1	64.1*	95.1*	93.4*	97.3*	-219.5	94.1*	97.6*	101.8*	96.5*	62.4*
CCCCOCCCNC(=O)C[C@@H]1C[C@@]2(C(=O)OCC)CCCC=C2N(CCc2ccc(OC)c(OC)c2)C1=O	·	·	·	·	16.9	·	·	·	·	·
COc1ccc(N=Nc2c(C)[nH][nH]c2=O)cc1	3.5	69.4*	35.5	63.6*	30.9	50.0*	52.1*	83.5*	79.7*	52.9*
COc1ccc(C(=O)Nc2ccc(C)cn2)c(OC)c1	25.3	90.5*	89.8*	94.4*	10.2	93.0*	92.4*	99.8*	93.8*	91.3*
COc1cccc(/C=C2\NC(=O)NC2=O)c1O	6.4	-1.0	-4.2	2.2	-65.8	·	·	·	·	·
O=C(CNc1ccc(Br)cc1)Nc1ccc(S(=O)(=O)N2CCCC2)cc1	·	-29.2	2.7	-4.4	-4.9	·	·	·	·	·
CCCS(=O)(=O)NC(=O)C1(C)CCCN(C(=O)c2ccc(OC)cc2OC)C1 (centres undefined)	·	·	·	·	15.7	·	·	·	·	·
COc1cccc(CSc2nc3ccccc3[nH]2)c1	5.2	63.7*	77.3*	80.6*	4.6	0.1	79.4*	95.3*	80.3*	82.5*
CCOc1ccc(-c2nnc(-c3ccccc3)o2)cc1	8.9	95.7*	90.5*	92.7*	-131.3	9.0	8.4	9.3	1.8	2.8
c1ccc(CN2CCOCC2)cc1	-2.1	-6.7	0.7	87.3*	3.5	3.9	0.5	-2.9	-2.2	-3.1
O=c1c2ccccc2cnn1CCOc1cccc(Br)c1	-6.1	73.9*	59.8*	58.5*	8.4	55.0*	67.9*	86.3*	58.0*	6.4
O=C(c1ccco1)N1N=C(c2ccc(Br)cc2)CC1c1ccco1 (centres undefined)	·	-3.6	-1.0	2.7	-24.9	·	·	·	·	·
C(=C\c1ccc2ccccc2n1)/c1ccccc1	45.0	98.2*	97.6*	97.9*	-409.7	99.3*	100.7*	103.9*	98.6*	97.2*
SMILES	Platelet DG rel	SENP6 block	SENP8 block-1	SENP7 inh	SENP8 block-2	SENP8 confirm	SENP6 confirm	SENP7 conf	Casp3 SENP sel	Luc interf
Cc1[nH]n(-c2ccccc2)c(=O)c1-c1ccc(Cl)cc1	·	2.4	3.3	3.2	-19.0	·	·	·	·	·
Cc1ccc(-c2csc(NC(=O)c3ccccc3F)c2C(=O)O)cc1	-2.7	82.4*	80.0*	38.9	-20.4	7.5	85.3*	93.2*	83.6*	59.3*
CCOC(=O)c1[nH]c(C)c(C(=O)c2ccc(C)cc2)c1C	2.0	-28.6	-8.6	-2.7	14.8	·	·	·	·	·
CCSc1nnc(NC(=O)c2ccccc2C)s1	4.5	55.4*	36.0	44.5	1.7	·	·	·	·	·
O=C(Oc1ccc(/C=N/O)cc1)c1ccccc1	-1.5	78.2*	45.4	80.0*	3.4	66.2*	64.8*	89.4*	71.9*	79.3*
CCOC(=O)N1CCN(C(=O)c2noc3c2COc2ccccc2-3)CC1	2.0	60.9*	42.9	53.7*	-3.3	43.5	38.0	77.6*	75.1*	24.8
O=C(O)c1cccc(NC(=O)c2cccc(NC(=O)C3CCCO3)c2)c1 (centres undefined)	-2.4	62.5*	54.7*	-15.2	13.9	73.9*	71.9*	89.7*	69.0*	53.5*
Cc1c(C(=O)N2CCC(C)CC2)oc2ccc(S(=O)(=O)N3CCC4(CC3)OCCO4)cc12	2.1	5.7	3.4	75.1*	7.6	6.0	7.8	6.6	2.8	1.7
O=C1NC(c2ccc(Cl)cc2)Nc2ccccc21 (centres undefined)	1.6	-6.4	-3.1	6.3	-186.5	·	·	·	·	·
Cc1ccc(C(=O)CC2SC(N)=NC2=O)cc1 (centres undefined)	11.5	2.4	2.7	76.7*	-22.8	-7.4	-1.5	3.4	1.1	-6.8
CN1CCN(C(=O)/C=C/c2ccc(Cl)c(Cl)c2)CC1	-3.0	-7.0	-5.5	3.6	4.6	·	·	·	·	·
Cc1nn(-c2ccccc2Cl)c(Cl)c1/C=N/Nc1cccc(C(=O)O)c1	5.0	97.5*	96.9*	95.2*	-7.3	99.4*	100.6*	103.4*	90.7*	98.4*
CNS(=O)(=O)c1ccc(C(C)(C)C)cc1	-0.8	9.3	4.6	-5.6	15.2	·	·	·	·	·
O=C(Nc1nc2ccccc2[nH]1)c1ccccc1O	12.0	88.0*	81.7*	92.3*	-285.8	12.5	80.4*	63.7*	91.8*	1.5
